This is a sample that favours compounds with a hit; in the whole collection about 4.5% have one here.
OvCa metastasis: blocks SKOV3ip1 adhesion and invasion in omental model; hit rate 0.1% among 46,000; Potency, µM (titrated, usually from 45.8 µM), inactives show at the top dose activity change, negative = inhibition, hits mostly inhibitors; SKOV3ip1-GFP adhesion/invasion on 3D omental model, fluorescence;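 also: potency is read from the fitted curve at half-maximal effect; plate controls were DMSO wells for no effect and tomatine positive control wells for full effect; nearly all actives have a fitted effect of over 65% in size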
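Primary human omental fibroblast/mesothelial 3D culture pre-formed 48 h. SKOV3ip1-GFP cells added with compounds (0.36-46 umol/L), incubated 2 h RT/16 h 37 C, fixed; GFP cells quantified at 488/509 nm.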
HTT-AS promoter: HTT-AS promoter activation; HEK293 HTT-AS promoter firefly luciferase reporter, 24 h; response scale: percent change from vehicle, -100% = no light; AID 1508624; hit rate 0.24% among 48,000; Potency, µM (top dose mostly 57.5 µM), inactives show top-dose activity change, positive = activation, most hits filed as activators; also: potency is read from the fitted curve at half-maximal effect; nearly all actives have a fitted effect of over 55% in size
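HEK293 luciferase promoter-reporter cells (2,500/well) plated 24 h, then compounds added at up to 57.5 uM final for 24 h at 37 °C. Firefly luminescence by Dual-Glo, normalized to vehicle (0%) and zero RLU (-100%).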
HTT prom inh: inhibitors of huntingtin promoter activity. HEK293 HTT promoter firefly luciferase reporter, 24 h. Potency, µM (series often up to 57.5 µM), inactives show at the highest dose activity change, negative = inhibition, actives largely listed as inhibitors. hit rate 0.93% among 48,000; also: potency is read from the fitted curve at half-maximal effect; nearly all actives have a fitted effect of over 50% in size
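HEK293 luciferase promoter-reporter cells (2,500/well) plated 24 h, then compounds added at up to 57.5 uM final for 24 h at 37 °C. Firefly luminescence by Dual-Glo, normalized to vehicle (0%) and zero RLU (-100%).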
NTMT1 inh: blocks human N-terminal methyltransferase 1 activity; AID 1645870; hit rate 2.5% among 59,000; Potency, µM (titrated, usually from 114 µM), for the others: at the highest dose activity change, negative = inhibition, usual class: inhibitors; NTMT1 MTase-Glo SAH luminescence, purified enzyme;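 also: potency is read from the fitted curve at half-maximal effect; plate controls were DMSO vehicle for no effect and no enzyme for full effect; nearly all actives have a fitted effect of over 65% in size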
Target sequence (Q9BV86 whole entry, looked up): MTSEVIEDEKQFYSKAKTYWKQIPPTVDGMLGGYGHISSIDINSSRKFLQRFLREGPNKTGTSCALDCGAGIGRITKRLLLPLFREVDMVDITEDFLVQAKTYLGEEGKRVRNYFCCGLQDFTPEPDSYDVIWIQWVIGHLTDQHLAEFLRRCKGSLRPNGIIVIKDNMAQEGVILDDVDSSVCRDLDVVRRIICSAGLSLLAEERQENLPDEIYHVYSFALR
GPR32 ag: agonists of human resolvin D1 receptor DRV1 (GPR32). CHO-K1 GPR32 beta-arrestin PathHunter luminescence, 90 min; zero percent set by DMSO-only wells. hit rate 2.5% among 48,000. activation, % at 76.9 µM;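 active = activation of at least 60% and not above a set upper limit, about 1 call in 100 departs from these limits; inconclusive = activation of 40% to 60%, or above that upper limit; inactive = activation under 40%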; also: 0% is about no effect
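GPR32 activation in stably transfected CHO-K1 cells, detected as beta-arrestin recruitment by enzyme-fragment complementation. Compound exposure: 90 min, 37 °C.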
NNMT inh: counter-screen for NTMT1 inhibitors: human NNMT inhibition | shares compounds with NTMT1 inh | NNMT MTase-Glo luminescence, SAH detection | Potency, µM (doses to about 57.1 µM), without a hit: at the highest dose activity, negative = inhibition, most hits filed as inhibitors | hit rate 10% among 120
Active calls of the source: *; i = inactive; ? = inconclusive; · = not tested or not shown; ! = a repeat was not active; [ ] = dose if it differs, or a comment. Unless noted, calls follow the shape of the dose curve; as a rule, active = well fitted curve in the direction sought with a large enough effect; inconclusive = small, poorly fitted or top-dose-only effect, or another doubt; inactive = no such curve, though single readings can be large; an effect the other way counts as inactive or inconclusive.

SMILES	OvCa metastasis	HTT-AS promoter	HTT prom inh	NTMT1 inh	GPR32 ag	others
Cn1c(=O)n(C)c2cc(CNCCc3ccccc3)ccc21	1%	-3%	-8%	-3%	-9
CCc1cccc(NC(=O)CN2C(=O)CN=C(c3ccccc3F)c3cc(Cl)ccc32)c1	-22%	-28%	?	5%	-25
Nc1c(C(=O)Nc2ccc(OC(F)(F)F)cc2)sc2nc3c(cc12)N1CCC3CC1	-3%	-60%	7.9µM*	-5%	2
COc1ccc2c(c1OC)CN1CCc3cc4c(cc3C1C2)OCO4 (stereo not given)	-20%	-2%	-10%	-1%	68*
CC[C@]1(O)CC[C@H]2[C@@H]3CCC4=CCCC[C@@H]4[C@H]3CC[C@@]21C	·	-17%	-7%	13µM*	?
COCC1OC(=O)c2coc3c2C1(C)C1=C(C3=O)C2CCC(=O)C2(C)CC1O (stereo not given)	·	·	·	7%[29.8 µM]	·
CC[C@@H](CO)NC(=O)[C@@H]1C=C2c3cccc4[nH]cc(c34)C[C@H]2N(C)C1	·	-7%	2%	8%[57.5 µM]	6
CCOC(=O)c1ccc(NC(=O)c2sc3nc4c(cc3c2N)N2CCC4CC2)cc1	-14%	-43%	?	-11%	20
CCc1cc(OC)c(C[C@H](C)N)cc1OC	·	-23%[116 µM]	-10%[116 µM]	?	?
Cc1c(P(=S)(c2ccccc2)c2ccccc2)c2ccccc2n1C	·	·	·	4%	·
Cc1cccc(Cn2cccc(C(=O)Nc3ccc(F)cc3F)c2=O)c1	-8%	-34%	28µM*	11%	9
CCCc1nc(SC)ncc1C(=O)Nc1ccc(Cl)cc1C(=O)c1ccccc1	-7%	-28%	-11%	-1%	-3
C[C@H]1O[C@@H](O[C@H]2CC[C@]3(C=O)C4CC[C@]5(C)[C@@H](C6=CC(=O)OC6)CC[C@]5(O)[C@@H]4CC[C@]3(O)C2)C[C@@H](O)[C@@H]1O (stereo not given in full)	·	·	·	9%[29.8 µM]	·
COc1ccc2c(c[n+](C)c3c4cc5c(cc4ccc23)OCO5)c1OC	23µM*	-43%	?	5%	66*
Nc1ccccc1	·	-1%	16%	20µM*	-1
CC1CCCC(=O)CCC/C=C/c2cc(O)cc(O)c2C(=O)O1 (stereo not given)	·	·	·	7.9µM*	·	NNMT inh=?
CCOC(=O)c1c(C(C#N)=CN)c2ccc(Cl)c(Cl)c2n1C	-22%	-17%	-23%	79µM*	·
Cc1ccc([N+](=O)[O-])[c]2c1[O][Hg]2	·	-96%	?	0.89µM*	26
C[C@]12C/C(=C/O)C(=O)C[C@@H]1CC[C@@H]1[C@@H]2CC[C@@]2(C)[C@H]1CC[C@]2(C)O	·	-14%	-8%	?	89*
C[C@]12COC(=O)C[C@@H]1CC[C@@H]1[C@@H]2CC[C@@]2(C)[C@H]1CC[C@]2(C)O	·	·	·	2%	·
CN1C(=O)CN=C(c2ccccc2)c2cc([N+](=O)[O-])ccc21	·	-10%	1%	15%[57.5 µM]	-5
CCOC(=O)c1ccc(NC(=O)c2cccn(Cc3ccc(C)cc3)c2=O)cc1	7%	-43%	-2%	9%	22
O=c1oc2ccccc2c(O)c1C(CC(O)c1ccc(-c2ccc(Br)cc2)cc1)c1ccccc1 (stereo not given)	·	-17%	-9%	89µM*	82*
